# Measured values reported in PubChem BioAssay AID1259418 (Broad Institute, 2018).
# Hit rate of the full screen: of about 3,400 compounds, about 840 (25%) were called active. About 11% were inconclusive and are not listed. These entries were drawn from the full list. Results with a measured potency or affinity are listed apart. Unmarked numbers belong to inactive results.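 Rule for the calls: active = fitted half-maximal concentration of signal decrease at or below twice the sample's top tested concentration; inconclusive = flat curve between -70 and -30 percent, or poor fit; inactive = flat within 30 percent, signal rise, or potency above limit.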
# Assay: T. gondii growth inhibition with IFN-gamma, dose response, cell-based, ME49Luc, HeLa, luciferase, 72 h (AID 1259418)
# Conditions: T. gondii ME49Luc in IFN-y HeLa, hits give low values, -100% = high-dose IFN-γ control wells; at 19.5 µM unless noted
row,Compound,max activity
1,COc1ccc(-c2nc3c(s2)CN(S(=O)(=O)c2ccc(C(C)C)cc2)CC3)cc1,10.1% [at 0.16 µM]
2,CCCN1CCc2nc(SCc3nc(-c4ccc(OCC)c(OC)c4)oc3C)[nH]c(=O)c2C1,28.6% [at 0.16 µM]
3,Cc1ccc(-c2coc(-c3ccc(NC(=O)Nc4ccc(F)cc4)cc3)n2)cc1,8.43% [at 10 µM]
4,Cc1c(-c2n[nH]c(=S)n2-c2ccccc2)sc2nc3n(c(=O)c12)CCC3,-9.68% [at 0.16 µM]
5,CCc1cccc(NC(=O)COc2nc(CC)nc3ccccc23)c1,-10.7% [at 10 µM]
6,Cc1nc(OCC(=O)NCc2ccccc2)c2ccccc2n1,19.6% [at 0.16 µM]
7,Cn1c(=O)c(C(=O)Nc2ccccc2)cc2cccnc21,14.2% [at 2.6 µM]
8,Cn1cccc1C(=O)Nc1ccc2c(c1)CCC(=O)N2,85.5%
9,CCc1nc(OCC(=O)Nc2ccccc2Cl)c2ccccc2n1,-7.29% [at 1.35 µM]
10,Cc1nc(C)c(C(=O)N2CCCC2c2nc(-c3ccc(F)cc3F)no2)s1 (centres undefined),25.6% [at 10 µM]
11,CCc1nc(OCC(=O)Nc2c(C)cc(C)cc2C)c2ccccc2n1,7.02% [at 2.6 µM]
12,Cc1ccc(CNC(=O)Nc2ccc(-c3nc(-c4ccccc4)co3)cc2)cc1,90.3% [at 10 µM]
13,CN1C(=O)c2cc(NC(=O)Cc3cccs3)ccc2OC[C@H]2O[C@@H](CC(=O)NCc3ccc(-c4ccccc4)cc3)CC[C@@H]21,-7.79% [at 1.2 µM]
14,Cc1oc(-c2ccccc2)nc1Cn1nnc(-c2nc(-c3ccccc3Br)no2)c1C,-8.57% [at 0.35 µM]
15,CC(=O)O[C@H]1C[C@@H](OC(C)=O)C(C)(C)C2C[C@@H](OC(C)=O)[C@@]3(C)C4=CC(=O)O[C@@H](c5ccoc5)[C@]4(C)CCC3[C@]21C (some centres undefined),-9.83% [at 5 µM]
16,Cc1ccc(CNC(=O)Nc2ccc(-c3nc(-c4ccc(C)cc4C)co3)cc2)cc1,14.7% [at 0.16 µM]
17,CCCCC(=O)Nc1ccc(-c2nc(-c3cc(C)ccc3C)co2)cc1,-7.17% [at 5 µM]
18,O=C1CNC[C@@H]2[C@H](c3ccc(C#Cc4cccnc4)cc3)[C@@H](CO)N12,42.6%
19,N#Cc1ccc(-c2ccc([C@H]3[C@@H](CO)N4C(=O)CNC[C@@H]34)cc2)cc1,52.5%
20,O=C1CNC[C@@H]2[C@H](c3ccc(C#Cc4cccnc4)cc3)[C@H](CO)N12,36.8%
21,O=C1CC2C(CCN2Cc2ccc(F)cc2)N1CCN1CCOCC1 (centres undefined),15.6% [at 10 µM]
22,Cc1ccc(-c2coc(-c3ccc(NC(=O)c4sccc4C)cc3)n2)c(C)c1,14.5%
23,COC[C@H](N)C(=O)N1CCC(Cc2nnc(SC)n2C)CC1,32.3%
24,Cc1nc(Cn2cnc(-c3nc(C(=O)NCc4cc(F)cc(F)c4)c4ccccn34)c2)cs1,-10.1%
25,Cc1ccc(C)c(-c2coc(-c3ccc(NC(=O)Nc4cccc(F)c4)cc3)n2)c1,9.94% [at 2.6 µM]

row,Compound,max activity
1,CC(C)Oc1ccc(NC(=O)c2nc3c(n2C(C)C)CCN(C(=O)c2ccccc2)C3)cc1,-6.92% [at 2.6 µM]
2,Cc1ccc(-c2nc(Cn3nnc(-c4nc(-c5cccc(C(F)(F)F)c5)no4)c3C)c(C)o2)cc1,13.1%
3,CCOC(=O)CSC1=Nc2ccccc2C2=NC(CC(=O)NCc3ccccc3OC)C(=O)N12 (centres undefined),-7.6% [at 0.68 µM]
4,Cc1cccc(-c2nc(Cn3nnc(-c4nc(-c5cccnc5)no4)c3C)c(C)o2)c1,-5.69% [at 2.6 µM]
5,Cc1ccc(-c2coc(-c3ccc(NC(=O)c4cccc(F)c4)cc3)n2)cc1,42.3%
6,O=C(Nc1ccc(-c2nc(-c3ccccc3)co2)cc1)c1ccc(Cl)cc1,21.8% [at 5 µM]
7,O=C(Nc1ccc(-c2nc(-c3ccccc3)co2)cc1)c1ccc(F)cc1,21.2% [at 1.35 µM]
8,O=C(Nc1ccc(-c2nc(-c3ccccc3)co2)cc1)c1ccccc1,74.5%
9,COc1ccc(-c2nc(Cn3nnc(-c4nc(-c5cccc(Cl)c5)no4)c3C)c(C)o2)cc1,-6.44% [at 0.35 µM]
10,Cc1nc(CCNC(=O)C2CCN(S(=O)(=O)c3cc(F)ccc3F)CC2)cs1,21.6% [at 2.6 µM]
11,Cc1ccc(C(=O)Nc2c(C(=O)N3CCN(c4ccccn4)CC3)[nH]c3ccccc23)cc1,-27.2%
12,O=C(Cc1cccc(F)c1)Nc1ccc(-c2nc(-c3ccccc3)co2)cc1,16.9% [at 2.6 µM]
13,Cc1ccc(-c2nc(Cn3nnc(-c4nc(-c5ccc(F)cc5)no4)c3C)c(C)o2)cc1,22%
14,CCCC(=O)Nc1ccc(-c2nc(-c3cc(C)ccc3C)co2)cc1,-11.6% [at 1.35 µM]
15,COCC12CCCOC1CCN(S(=O)(=O)c1cn(C)cn1)C2 (centres undefined),18.3%
16,COC[C@@H]1CCC[C@]12CN(S(=O)(=O)c1cccs1)CCO2,-9.83% [at 0.6 µM]
17,CCSc1ccc(-c2sc(-c3ccc(F)cc3)nc2C)nn1,31.6%
18,O=C(Nc1c(C(=O)NCc2ccccn2)[nH]c2ccccc12)c1ccc(Cl)cc1,9.23% [at 1.35 µM]
19,Cc1ccc2[nH]c(C(=O)NCc3cccnc3)c(NC(=O)c3ccc(Cl)cc3)c2c1,-12% [at 10 µM]
20,Cc1cccc(C(=O)Nc2c(C(=O)NCc3ccccn3)[nH]c3ccc(C)cc23)c1,14.8% [at 10 µM]
21,Cc1ccc2[nH]c(C(=O)NCc3ccccn3)c(NC(=O)c3ccc(Cl)cc3)c2c1,27.1% [at 0.35 µM]
22,Cc1cccc(C(=O)Nc2c(C(=O)NCc3cccnc3)[nH]c3ccc(C)cc23)c1,28.1% [at 5 µM]
23,Cc1ccc(C(=O)Nc2c(C(=O)NCc3cccnc3)[nH]c3ccc(C)cc23)cc1,54.9% [at 2.6 µM]
24,Cc1ccc(C(=O)Nc2c(C(=O)NCc3ccccn3)[nH]c3ccccc23)cc1,-2.99% [at 0.35 µM]
25,Cc1ccc2[nH]c(C(=O)N3CCN(c4ccccn4)CC3)c(NC(=O)c3ccc(F)cc3)c2c1,-13.6%

row,Compound,max activity
1,Cc1ccc2c(c1C)-n1cccc1C1(CCN(C(=O)Cc3cccs3)CC1)N2,6.55% [at 0.16 µM]
2,COc1ccc(-c2nc(Nc3cccc(Cl)c3C)c3ccccc3n2)cc1,25.3%
3,Cc1ccc(-c2coc(-c3ccc(NC(=O)Nc4cccc(Br)c4)cc3)n2)cc1,22.7% [at 0.16 µM]
4,Cc1ccccc1-c1noc(-c2nnn(Cc3nc(-c4cccc(Cl)c4)oc3C)c2C)n1,-11.4% [at 0.16 µM]
5,Cc1noc(C)c1C1CCCN1Cc1cn(C(C)C)c2ccccc12 (centres undefined),17.5% [at 10 µM]
6,Cc1cc(C2CCCN2Cc2cn(C(C)C)c3ccccc23)on1 (centres undefined),5.01%
7,Clc1ccc(CSc2nc(NC3CCCCC3)c3ccccc3n2)cc1,26.1% [at 2.6 µM]
8,CC(C)c1ccc(S(=O)(=O)N2CCC3(CC2)NCCN=C3NC2CCCCC2)cc1,20% [at 0.16 µM]
9,CC(C)c1ccc(S(=O)(=O)N2CCC3(CC2)NCCN=C3NC2CCCCCC2)cc1,17.1% [at 0.16 µM]
10,CC(C)c1ccc(S(=O)(=O)N2CCC3(CC2)NCCN=C3NC2CCCC2)cc1,-14.4% [at 10 µM]
11,Cc1ccc(-c2coc(-c3ccc(NC(=O)Nc4ccc(Cl)cc4)cc3)n2)cc1,13.9% [at 0.16 µM]
12,Cc1ccc(C)c(-c2coc(-c3ccc(NC(=O)Nc4ccc(C)c(F)c4)cc3)n2)c1,15%
13,CCc1ccccc1Nc1ncnc2c1cnn2-c1ccc(OC)cc1,48.9%
14,Clc1ccc(-c2nc(N3CCN(c4ccccn4)CC3)c3ccccc3n2)cc1,-23.4% [at 1.35 µM]
15,COc1ccc(-c2nc(NCc3cccc(OC)c3)c3ccccc3n2)cc1,17.2%
16,CCc1ccccc1NC(=O)N1CCN(Cc2nc(-c3ccc(C)cc3)oc2C)CC1,29.1% [at 10 µM]
17,COc1ccc(-c2nc3c(s2)CN(C(=O)Nc2ccc(Cl)cc2)CC3)cc1OC,10.2% [at 0.16 µM]
18,CCOC(=O)CSC1=Nc2ccccc2C2=NC(CC(=O)NC3CCCCC3)C(=O)N12 (centres undefined),-18.7% [at 10 µM]
19,O=C1CCc2cc(S(=O)(=O)NCc3ccccc3Cl)cc3c2N1CCC3,22.6% [at 2.6 µM]
20,CC1Cc2ccccc2N1S(=O)(=O)c1cc2c3c(c1)CCC(=O)N3CCC2 (centres undefined),-11.1% [at 0.35 µM]
21,O=C1CCc2cc(S(=O)(=O)NCCC(c3ccccc3)c3ccccc3)cc3c2N1CCC3,9.16%
22,O=C1CCc2cc(S(=O)(=O)NCc3cccs3)cc3c2N1CCC3,24.5%
23,O=C1CCc2cc(S(=O)(=O)N3CCCc4ccccc43)cc3c2N1CCC3,-12% [at 0.35 µM]
24,O=C1CCc2cc(S(=O)(=O)N3CCC(Cc4ccccc4)CC3)cc3c2N1CCC3,11.4% [at 1.35 µM]
